SMILES strings stand for the structures. The whole screen tested about 160,000 compounds, of which about 45 (0.03%) were called active. No stated cut-off is given here; in the data, active means inhibition mostly above about 34% (no sharp cut-off); inconclusive means no clear call, values can overlap the other calls; inactive means mostly below about 22%. The full list was thinned out, with actives kept by preference.

The target of this experiment is dTDP-4-dehydrorhamnose reductase (Mycobacterium tuberculosis (strain ATCC 25618 / H37Rv)) + dTDP-4-dehydrorhamnose 3,5-epimerase (Mycobacterium tuberculosis (strain ATCC 25618 / H37Rv)) (UniProt P9WH09+P9WH11). Put plainly: M. tuberculosis RmlC/RmlD coupled enzyme inhibitors, primary screen, biochemical, compound mixtures, 384-well, from 1536-well plates (AID 1533). Conditions: RmlC+RmlD coupled enzyme assay, percent inhibition; primary screen in compound mixtures; at 3.6 µM; hits give high values.
Chain of dTDP-4-dehydrorhamnose reductase (Mycobacterium tuberculosis (strain ATCC 25618 / H37Rv)) + dTDP-4-dehydrorhamnose 3,5-epimerase (Mycobacterium tuberculosis (strain ATCC 25618 / H37Rv)) (P9WH09 whole entry, looked up): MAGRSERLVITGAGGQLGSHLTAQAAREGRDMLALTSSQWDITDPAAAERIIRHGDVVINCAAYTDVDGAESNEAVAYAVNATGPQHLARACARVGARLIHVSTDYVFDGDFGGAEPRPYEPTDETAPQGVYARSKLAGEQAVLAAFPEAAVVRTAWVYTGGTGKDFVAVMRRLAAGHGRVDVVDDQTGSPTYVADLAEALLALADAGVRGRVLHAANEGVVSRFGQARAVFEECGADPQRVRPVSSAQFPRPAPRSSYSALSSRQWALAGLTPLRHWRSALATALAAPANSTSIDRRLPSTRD
Chain of dTDP-4-dehydrorhamnose reductase (Mycobacterium tuberculosis (strain ATCC 25618 / H37Rv)) + dTDP-4-dehydrorhamnose 3,5-epimerase (Mycobacterium tuberculosis (strain ATCC 25618 / H37Rv)) (P9WH11 whole entry, looked up): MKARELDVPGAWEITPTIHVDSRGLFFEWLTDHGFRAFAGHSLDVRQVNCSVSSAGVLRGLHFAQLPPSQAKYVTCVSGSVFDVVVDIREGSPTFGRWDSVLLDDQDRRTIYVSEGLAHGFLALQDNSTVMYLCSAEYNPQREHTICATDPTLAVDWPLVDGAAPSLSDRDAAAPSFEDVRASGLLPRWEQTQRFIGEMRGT
In the case of `COc1cccc(CNn2cn[nH]c2=S)c1OCc1ccccc1`, the inhibition is -3.37% (inactive). The figure for `C=CCSc1nnc(NC(=O)c2ccc(NC(C)=O)cc2)s1` is 2.48% (inactive); for `OCC(O)CN(c1ccccc1)c1ccccc1` (configuration not stated) it is 15.9% (inactive). Consider `Cc1ccc(-c2nn(-c3cccc(F)c3)cc2CNCCc2ccncc2)o1`, for which the inhibition was -11.7% (inactive). On to `Cn1nc(C(F)(F)F)c(-c2ccc(F)cc2)c1NC(=O)CSCC(=O)O`, for which the inhibition is 10% (inactive).

Regarding `O=[N+]([O-])c1ccc(N=Cc2c(O)ccc3ccccc23)cc1`, the inhibition is -17.6% (inactive).

As to `O=C(NCc1cccnc1)C(=O)Nc1nc(-c2ccccc2)cs1`, the inhibition was -5.87% (inactive). The figure for `Cc1ccc(/C=C/C(=O)O)cc1S(=O)(=O)N1CCC(Cc2ccccc2)CC1` is -14% (inactive).

For the compound `Cn1nccc1NC(=O)Nc1ccc(OC(F)(F)F)cc1`, the inhibition was -2.41% (inactive). The figure for `CC(NC(=S)Nc1ccccc1)C(c1cccs1)N1CCOCC1` (configuration not stated) is 3.55% (inactive); for `O=C(O)CCCCCCCCCC[n+]1ccccc1` it is 9.14% (inactive); for `CC(NC(=O)C(=O)Nc1nccs1)c1ccccc1` (configuration not stated) it is 12.6% (inactive). The figure for `Cc1ccc(NNC(=O)C2CCC2)cc1C` is -0.66% (inactive); for `C/C(CCc1ccccc1)=N\NC(=O)c1ccc(CN2CCOCC2)cc1` it is 6.96% (inactive). Next, `CC1=NN(c2ccccc2)C(=O)C1C(=O)c1ccc([N+](=O)[O-])cc1` (configuration not stated): 4.71% (inactive). Take `Cc1c(C)c(C)c2[nH]c(=S)[nH]c2c1C`: the inhibition was 4.61% (inactive).

For `O=C1C2C3C=CC(C3)C2C(=O)N1c1ccc(S(=O)(=O)Nc2nccs2)cc1` (configuration not stated), the inhibition was -2.55% (inactive). Next, `CN1CCN(c2ncc3c(n2)CC(c2ccccc2F)CC3=O)CC1` (configuration not stated): 2.14% (inactive); `CCCCSc1nnc2c(n1)OC=Nc1ccccc1-2`: 11.2% (inactive). `NC(=O)Cc1ccc2c(c1)[nH]c1ccccc12`: the inhibition was -1.93% (inactive). On to `CCCCc1nnc(NC(=O)CSc2nc(N)cc(=O)[nH]2)s1`, for which the inhibition was -1.44% (inactive).

For `CCC(C)NC(=O)C1c2ccccc2Oc2ccccc21` (configuration not stated), the inhibition is 10.6% (inactive). Take `CCC/C(C)=N\Nc1nc2c(c(=O)n(C)c(=O)n2C)n1C`: the inhibition was -3.15% (inactive).

On to `CN1CCN(CCNC(=O)Nc2ccc([N+](=O)[O-])cc2)CC1`, for which the inhibition is 5.16% (inactive). The figure for `O=c1[nH]nc(SCCS(=O)(=O)c2ccc(F)cc2)n1-c1ccccc1C(F)(F)F` is -9.62% (inactive).

For `Cc1cc(=O)oc2cc(OCCC[n+]3ccccc3)ccc12`, the inhibition was 2.56% (inactive). Next, `COc1ccccc1Cn1c(CO)nc2ccccc21`: 17.8% (inactive).

In general, inhibition refers to the relative decrease from the control value, in per cent.
